The nature of assay [1]: NCI Yeast Anticancer Drug Screen. Data for the rad50 strain (AID 155).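 Also: 0% = growth of vehicle-only cultures of the same strain.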 The conditions noted are these: S. cerevisiae rad50 strain growth inhibition, hits give high values. The procedure, abridged:
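Cells are treated with compound, grown, and their growth is then scored against vehicle-only cultures of the same repair-deficient yeast strain.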

The nature of assay [2]: NCI Yeast Anticancer Drug Screen. Data for the mec2-1 strain (AID 157). Conditions: S. cerevisiae mec2-1 strain, hits give high values. The essentials:
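Mutant yeast (mec2-1) grown with compound; growth inhibition relative to vehicle control reported.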

Assay [3] can be described thus: NCI Yeast Anticancer Drug Screen. Data for the sgs1 mgt1 strain (AID 161).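 Also: 0% = growth of cultures given vehicle only.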 The conditions noted are these: S. cerevisiae sgs1 mgt1 strain, hits give high values. The essentials:
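Yeast cells carrying a defined DNA-repair defect were exposed to test compounds. Growth inhibition was measured relative to vehicle-treated controls.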

A short description of assay [4]: NCI Yeast Anticancer Drug Screen. Data for the cln2 rad14 strain (AID 165).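 Also: 0% = growth equal to vehicle treated cultures.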 Conditions: S. cerevisiae cln2 rad14 strain, hits give high values. The essentials: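 Readout is yeast growth inhibition versus vehicle-treated controls, using a strain with cln2 and rad14 alterations exposed to compound.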
Assay [5] is described as follows: NCI Yeast Anticancer Drug Screen. Data for the bub3 strain (AID 167). Conditions: S. cerevisiae bub3 mutant strain, hits give high values. The essentials:
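Part of a panel of yeast mutants defective in DNA damage repair or cell cycle regulation. Each strain is grown with compound, and inhibition is calculated relative to solvent-treated cultures.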

A short description of assay [6]: NCI Yeast Anticancer Drug Screen. Data for the mlh1 rad18 strain (AID 175). The conditions noted are these: S. cerevisiae mlh1 rad18 strain growth inhibition, hits give high values. The procedure, abridged:
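Genetically defined yeast (DNA repair-deficient) exposed to compounds; growth inhibition determined relative to vehicle.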

Setting [7] is: at 5.0 µM (retest, dose inferred, filed as 0.5).
Setting [8] is: at 50.0 µM (retest, dose inferred, filed as 5.0).

This is part of a sample that, as a whole, favours compounds with a hit. Of some 79,000 tested, about 15% had one in any assay. Values without a mark were called inactive. Activity calls are given as the source filed them. Rule as the data show it: active = growth inhibition above about 70%; inactive = the rest.

As for `O=C(O)Cc1ccccc1CCc1ccccc1Cl`, the growth inhibition in assay [1] (setting [7]) was -26%; in assay [1] (setting [8]) it was 74% (active); in assay [1] (at 50.0 µM), 85.2% (active); in assay [2] (setting [7]), -11%; in assay [2] (setting [8]), 72% (active); in assay [2] (at 50.0 µM), 82.5% (active). The growth inhibition is -19% in assay [3] (setting [7]); 71% (active) in assay [3] (setting [8]); 83.5% (active) in assay [3] (at 50.0 µM); -2% in assay [4] (setting [7]); 74% (active) in assay [4] (setting [8]); 87.1% (active) in assay [4] (at 50.0 µM). In addition, the growth inhibition in assay [5] (setting [7]) was 2%; in assay [5] (setting [8]), 83% (active); in assay [5] (at 50.0 µM), 77.1% (active); in assay [6] (setting [7]), -19%; in assay [6] (setting [8]), 83% (active); in assay [6] (at 50.0 µM), 81.3% (active).

Regarding `CCCN1C(=O)c2ccccc2C1=O`, the growth inhibition was 9% in assay [1] (setting [7]); 2% in assay [1] (setting [8]); 20.4% in assay [1] (at 50.0 µM); 1% in assay [2] (setting [7]); -3% in assay [2] (setting [8]); -6.65% in assay [2] (at 50.0 µM). In addition, the growth inhibition in assay [3] (setting [7]) was -3%; in assay [3] (setting [8]), 4%; in assay [3] (at 50.0 µM), 14.1%; in assay [4] (setting [7]) it was 10%; in assay [4] (setting [8]), 2%; in assay [4] (at 50.0 µM), 36.6%. The growth inhibition in assay [5] (setting [7]) is 10%; in assay [5] (setting [8]), 17%; in assay [5] (at 50.0 µM) it was -0.55%; in assay [6] (setting [7]), 4%; in assay [6] (setting [8]), 0%; in assay [6] (at 50.0 µM) it was 9.5%.

As to `CCc1cccc(C(C)(C)C)c1NC(=S)N/C=C(\c1ccccc1)S(=O)Cc1ccccc1` (configuration not stated), the growth inhibition in assay [1] (setting [7]) is 2%; in assay [1] (setting [8]) it was 77% (active); in assay [1] (at 50.0 µM) it was 68.4%; in assay [2] (setting [7]) it was 7%; in assay [2] (setting [8]), 70% (active); in assay [2] (at 50.0 µM), 46.2%. Besides, the growth inhibition is 10% in assay [3] (setting [7]); 56% in assay [3] (setting [8]); 68.2% in assay [3] (at 50.0 µM); -15% in assay [4] (setting [7]); 45% in assay [4] (setting [8]); 33.5% in assay [4] (at 50.0 µM). Moreover, the growth inhibition in assay [5] (setting [7]) is -23%; in assay [5] (setting [8]), 25%; in assay [5] (at 50.0 µM), 73.4% (active); in assay [6] (setting [7]) it was 14%; in assay [6] (setting [8]) it was 62%; in assay [6] (at 50.0 µM) it was 69.8%.

Regarding `CC[n+]1c(/C=C/c2cc(C(=O)OC)n3c2sc2ccccc23)sc2ccccc21`, the growth inhibition in assay [1] (setting [7]) was 43%; in assay [1] (setting [8]), 99% (active); in assay [1] (at 50.0 µM) it was 99% (active); in assay [2] (setting [7]), 38%; in assay [2] (setting [8]), 99% (active); in assay [2] (at 50.0 µM) it was 99.2% (active). Besides, the growth inhibition in assay [3] (setting [7]) was 3%; in assay [3] (setting [8]), 99% (active); in assay [3] (at 50.0 µM), 99.2% (active); in assay [4] (setting [7]) it was 25%; in assay [4] (setting [8]), 99% (active); in assay [4] (at 50.0 µM) it was 98.4% (active). For the same compound, the growth inhibition is 49% in assay [5] (setting [7]); 99% (active) in assay [5] (setting [8]); 98.6% (active) in assay [5] (at 50.0 µM); 61% in assay [6] (setting [7]); 99% (active) in assay [6] (setting [8]); 98.8% (active) in assay [6] (at 50.0 µM).

`CCC(=O)Sc1ccccc1C(=O)Nc1ccc(Cl)cc1`: the growth inhibition in assay [1] (setting [7]) is 18%; in assay [1] (setting [8]), 43%; in assay [1] (at 50.0 µM), 88.5% (active); in assay [2] (setting [7]), 28%; in assay [2] (setting [8]), 64%; in assay [2] (at 50.0 µM) it was 92.9% (active). Also, the growth inhibition in assay [3] (setting [7]) was 12%; in assay [3] (setting [8]), 47%; in assay [3] (at 50.0 µM), 52.4%; in assay [4] (setting [7]), 23%; in assay [4] (setting [8]), 62%; in assay [4] (at 50.0 µM), 53.1%. The growth inhibition was 22% in assay [5] (setting [7]); 74% (active) in assay [5] (setting [8]); 56.4% in assay [5] (at 50.0 µM); 29% in assay [6] (setting [7]); 65% in assay [6] (setting [8]); 85.2% (active) in assay [6] (at 50.0 µM).

For the compound `CCN1/C(=C\c2cc[n+](CC)c3ccccc23)C=Cc2ccccc21`, the growth inhibition was -3% in assay [1] (setting [7]); 96% (active) in assay [1] (setting [8]); 42.4% in assay [1] (at 50.0 µM); 2% in assay [2] (setting [7]); 96% (active) in assay [2] (setting [8]); 51.5% in assay [2] (at 50.0 µM). Further, the growth inhibition in assay [3] (setting [7]) is -1%; in assay [3] (setting [8]) it was 86% (active); in assay [3] (at 50.0 µM), 32.4%; in assay [4] (setting [7]) it was -8%; in assay [4] (setting [8]), 96% (active); in assay [4] (at 50.0 µM), -31.4%. Besides, the growth inhibition in assay [5] (setting [7]) is 6%; in assay [5] (setting [8]), 97% (active); in assay [5] (at 50.0 µM) it was 68.8%; in assay [6] (setting [7]), 1%; in assay [6] (setting [8]), 97% (active); in assay [6] (at 50.0 µM) it was 53.4%.

Take `CN(C)c1cc2nc3ccccc3nc2cc1O`: the growth inhibition is 2% in assay [1] (setting [7]); 46% in assay [1] (setting [8]); 62.9% in assay [1] (at 50.0 µM); -1% in assay [2] (setting [7]); 53% in assay [2] (setting [8]); 15.6% in assay [2] (at 50.0 µM). Further, the growth inhibition is -1% in assay [3] (setting [7]); 26% in assay [3] (setting [8]); 34.6% in assay [3] (at 50.0 µM); -7% in assay [4] (setting [7]); 34% in assay [4] (setting [8]); 45.8% in assay [4] (at 50.0 µM). Moreover, the growth inhibition in assay [5] (setting [7]) is -3%; in assay [5] (setting [8]) it was 59%; in assay [5] (at 50.0 µM) it was 94.5% (active); in assay [6] (setting [7]), 7%; in assay [6] (setting [8]) it was 76% (active); in assay [6] (at 50.0 µM), 81.9% (active).

`Cc1nc(-n2nc(-c3ccccc3)cc2-c2ccccc2)sc1C(/C=C\c1ccc([N+](=O)[O-])cc1)=N/NC(=S)NN`: the growth inhibition in assay [1] (setting [7]) is 4%; in assay [1] (setting [8]) it was 87% (active); in assay [1] (at 50.0 µM), 61.3%; in assay [2] (setting [7]), 3%; in assay [2] (setting [8]), 86% (active); in assay [2] (at 50.0 µM), 37.1%. The growth inhibition was 11% in assay [3] (setting [7]); 91% (active) in assay [3] (setting [8]); 80.7% (active) in assay [3] (at 50.0 µM); 0% in assay [4] (setting [7]); 67% in assay [4] (setting [8]); 10.8% in assay [4] (at 50.0 µM). Also, the growth inhibition is 25% in assay [5] (setting [7]); 88% (active) in assay [5] (setting [8]); 65.7% in assay [5] (at 50.0 µM); -2% in assay [6] (setting [7]); 80% (active) in assay [6] (setting [8]); 64.8% in assay [6] (at 50.0 µM).

Turning to `COc1ccc2c(c1)[n+]([O-])c(-c1ccccc1)c(N)[n+]2[O-]`, the growth inhibition in assay [1] (setting [7]) is 47%; in assay [1] (setting [8]) it was 98% (active); in assay [1] (at 50.0 µM), 99.2% (active); in assay [2] (setting [7]) it was 40%; in assay [2] (setting [8]), 99% (active); in assay [2] (at 50.0 µM), 99.3% (active). In addition, the growth inhibition is 73% (active) in assay [3] (setting [7]); 97% (active) in assay [3] (setting [8]); 99.2% (active) in assay [3] (at 50.0 µM); 67% in assay [4] (setting [7]); 98% (active) in assay [4] (setting [8]); 98.8% (active) in assay [4] (at 50.0 µM). For the same compound, the growth inhibition is 87% (active) in assay [5] (setting [7]); 99% (active) in assay [5] (setting [8]); 99.2% (active) in assay [5] (at 50.0 µM); 82% (active) in assay [6] (setting [7]); 99% (active) in assay [6] (setting [8]); 99% (active) in assay [6] (at 50.0 µM).

Source of the values: PubChem BioAssay (NCI).
